# Rows were chosen to be rich in hits. Some 4% of all compounds tested hit in one or more screens of this group.
# Rv3671c inh – inhibitors of M. tuberculosis serine protease Rv3671c. P9WHR9. inhibition, % at 5.96 µM. 320,000 tested, 0.048% active. AID 2606; in the data active = inhibition above about 38%;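 also: extracellular domain of Rv3671c used as enzyme; 0% = enzyme with DMSO and 100% = no enzyme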
# Target sequence (P9WHR9 whole entry, looked up, the tested form may be a part): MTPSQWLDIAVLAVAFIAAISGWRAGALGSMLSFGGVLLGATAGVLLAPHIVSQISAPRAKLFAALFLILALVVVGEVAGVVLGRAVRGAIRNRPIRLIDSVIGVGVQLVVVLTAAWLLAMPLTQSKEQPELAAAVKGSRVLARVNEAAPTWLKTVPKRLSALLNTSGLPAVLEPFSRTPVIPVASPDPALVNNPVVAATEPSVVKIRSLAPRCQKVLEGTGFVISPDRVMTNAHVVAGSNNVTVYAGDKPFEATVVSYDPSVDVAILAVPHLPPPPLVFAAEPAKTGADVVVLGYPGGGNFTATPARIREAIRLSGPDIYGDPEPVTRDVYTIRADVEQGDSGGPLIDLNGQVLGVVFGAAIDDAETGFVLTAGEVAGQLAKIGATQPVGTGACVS
# RecA splice inh – Mtb RecA intein splicing inhibition; inhibition, % (no concentration beside the values); AID 2221; 290,000 tested, 0.75% active; P9WHJ3; cell-free RecA intein splicing, fluorescence; in the data active = inhibition above about 30%;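 also: 0% = vehicle wells and 100% = reference inhibitor control wells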
# FBA Mtb inh – Mtb fructose-bisphosphate aldolase inhibition | purified M. tuberculosis FBA, fluorescence read-out | inhibition, % at 1 µM | 360,000 tested, 2.3% active | AID 588726; in the data active = inhibition above about 27%;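 also: 0% = vehicle and 100% = reference inhibitor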
# Mtb bLac sens – beta-lactam sensitization of Mtb H37Rv | M. tuberculosis H37Rv growth with meropenem, percent inhibition | inhibition, % at 25 µM | 330,000 tested, 0.27% active;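 also: growth measured after seven days incubation then overnight dye step; 0% = bacteria only wells and 100% = bacteria with antibiotic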
# Mtb UGM inh – blocks M. tuberculosis UGM enzyme | inhibition, % at 10 µM | AID 504406 | purified UGM, fluorescence polarization probe displacement | 320,000 tested, 0.06% active | P9WIQ1; in the data active = inhibition above about 10%, passing the limit was not always enough
# GDH-TPI counter-1 – counter-screen for M. tuberculosis FBA inhibitors: GDH-TPI coupled enzymes; GDH-TPI coupled enzyme counterscreen, NADH absorbance; inhibition, % at 4.8 µM; 360,000 tested, 1.2% active; in the data active = inhibition above about 30%;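 also: 0% = DMSO wells and 100% = wells lacking the enzyme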
# Mtb FBA inh conf – Mtb FBA inhibition, confirmed; AID 651616; 5,600 tested, 78% active; inhibition, % at 1 µM; purified M. tuberculosis FBA, fluorescence read-out; shares compounds with FBA Mtb inh; in the data active = inhibition above about 27%;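 also: 0% = vehicle wells and 100% = reference inhibitor wells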
# GDH-TPI counter-2 – GDH-TPI inhibition counter-screen for FBA inhibitors; shares compounds with FBA Mtb inh; GDH-TPI coupled enzyme counterscreen, fluorescence; inhibition, % at 1 µM; 5,600 tested, 81% active; in the data active = inhibition above about 10%
# GDH-TPI DR – inhibits GDH-TPI coupling enzymes in dose response; shares compounds with FBA Mtb inh; GDH-TPI coupled enzyme assay, fluorescence, artifact counterscreen; 170 tested, 79% active; AID 652145; IC50, µM
# The depositor's hits bear a star; ? = inconclusive; / = not tested or not shown; + = active, no number. Unless noted, no rule for the calls is given here.
SMILES,Rv3671c inh,RecA splice inh,FBA Mtb inh,Mtb bLac sens,Mtb UGM inh,GDH-TPI counter-1,Mtb FBA inh conf,GDH-TPI counter-2,others
COc1ccc(-c2ccnc3c(Br)c(C)nn23)cc1,2,/,-2,64,-2,6,/,/,
CC(OC(=O)CCCN=C1NS(=O)(=O)c2ccccc21)C(=O)Nc1ccc(F)cc1Cl (configuration not stated),6,-2,-1,-10,2,1,/,/,
CCN(CC)CCN(Cc1cc2cc3c(cc2[nH]c1=O)OCCO3)C(=S)NCC1CCCO1 (configuration not stated),-11,2,6,-3,2,3,/,/,
CN(Cc1cccc(Cl)c1Cl)C(=O)c1cc(S(=O)(=O)N2CCOCC2)ccc1F,3,/,2,-7,0,-2,/,/,
Cc1cc2nc(-c3ccccc3Br)n(/C=C(\c3ccccc3)n3c(=O)[nH]c4ccccc43)c2cc1C,/,/,7,/,/,/,/,/,
CSc1nccc(Oc2ccccc2Cl)n1,-8,-2,110*,2,5,-4,13,8,GDH-TPI DR=>10
Nc1nc2nccc(-c3ccccn3)n2n1,4,4,39*,-1,-1,6,+,+,
CC(C)CC(NC(=O)C(NC(=O)C1CCC(=O)N1C(=O)OCc1ccccc1)C(C)C)C(=O)N1CCCC1C(N)=O (configuration not stated),-14,-1,-1,-2,-1,-4,/,/,
COc1ccc(CNC(=O)COC(=O)CN2C(=O)NC3(CCCC3)C2=O)cc1,3,/,-3,-6,-3,8,/,/,
COc1cc2sc3cc(NCc4ccc5c(c4)OCO5)ccc3c(=O)c2cc1OC,-13,/,18,5,-2,20,/,/,
N#Cc1c(-c2ccco2)cc(C2CC2)nc1N,2,-1,49*,-6,4,25,13,-1,GDH-TPI DR=2.6*
CCc1nn2c(=O)cc(COC(=O)c3cc(Cl)c(OC)c(OC)c3)nc2s1,0,/,0,-3,-7,-2,/,/,
CC(C)c1nc(SCC(=O)NC2CCCC2)c2c(=O)n(C)c(=O)n(C)c2n1,5,2,0,?,0,-2,/,/,
Cc1ccc(CCN2CC(C(=O)NC3CCC(C)CC3)CC2=O)cc1 (configuration not stated),/,/,-2,/,/,-1,/,/,
O=C(COc1ccc2ccc(=O)oc2c1)Nc1ccc(N2CCCCC2)cc1,4,/,41*,-7,0,3,+,152*,
Cn1c(=O)c2c(nc(SCCN3CCCCC3)n2Cc2ccccc2)n(C)c1=O,-10,1,-1,2,0,-3,/,/,
Cc1ccc(-c2cc(C(=O)NCc3ccco3)c3ccccc3n2)o1,-15,-16,2,-3,0,-1,/,/,
Cn1c(=O)oc(=O)c2ccccc21,/,/,94*,/,/,17,135*,116*,
Cc1cccc(OCC(=O)N2CCC3(CC2)CC(=O)c2ccccc2O3)c1,-2,-1,6,-13,-1,8,/,/,
Cc1ccc(N2N=C(c3ccc(F)cc3)CC2c2ccco2)cc1 (configuration not stated),-10,-4,62*,3,-2,10,112*,96*,
Clc1ccc(/C=C\c2nccc3c2[nH]c2ccccc23)cc1,/,-9,54*,/,/,6,55*,41*,
CN(C)c1ccc(-c2ccnc3c2CC(C)(C(=O)NCCC(F)(F)F)O3)cc1 (configuration not stated),/,/,36*,/,/,24,97*,64*,
COc1ccc(-c2[nH]nc3oc(=O)cc(C)c23)cc1,-10,1,43*,-1,1,12,11,-5,GDH-TPI DR=3.4*
CCC(=O)N=c1ccn(C2=Nc3ccccc3NC2=C(C#N)C#N)cc1,-12,-1,-7,-4,3,-2,/,/,
CC(=O)Nc1cccc2c1C(=O)NC2=O,-3,-1,28*,-7,4,2,54*,43*,
SMILES,Rv3671c inh,RecA splice inh,FBA Mtb inh,Mtb bLac sens,Mtb UGM inh,GDH-TPI counter-1,Mtb FBA inh conf,GDH-TPI counter-2,others
COc1cccc(-c2ccc(C#N)c(=O)[nH]2)c1,-6,-1,111*,-3,0,19,+,+,
COc1ccc(NC(=O)c2ccc(S(=O)(=O)N3CC(C)CC(C)C3)cc2)cc1S(N)(=O)=O (configuration not stated),-5,/,39*,-2,-1,18,180*,152*,
CSc1ccc(NC(=O)C2(C)CCN2C(=O)Cc2ccc(C(C)(C)C)cc2)cc1 (configuration not stated),/,/,-2,/,/,11,/,/,
CCC(=O)Nc1ccc2c(c1)nc1n2CCN(CCOC)C1,4,-3,33*,1,1,3,1,-1,
Cc1nc(SCCc2nc3ccccc3[nH]2)c2oc3ccccc3c2n1,0,/,1,-7,-3,0,/,/,
Nc1cccc2[nH]c(=O)c3ccccc3c12,/,/,61*,/,/,18,199*,158*,
Cc1ccc(N(CC(=O)NCc2ccco2)C(=O)CCC(=O)Nc2nccs2)cc1,-6,1,6,-6,1,9,/,/,
c1ccc(-c2cnc(-c3cccnc3)o2)cc1,-2,/,93*,27,0,5,192*,155*,
COc1ccc(CCN2C(=S)N(C)C(=O)C2CC(=O)Nc2ccc(OC)cc2)cc1 (configuration not stated),-3,2,-1,1,0,7,/,/,
Cc1nc2ccccn2c(=O)c1NC(=O)c1ccco1,/,/,-4,/,/,16,/,/,
CC(C)c1ccc(NC(=O)COC(=O)C2CC3C=CC2C3)cc1 (configuration not stated),8,/,-2,-9,1,-2,/,/,
COc1ccc(-c2cc(C(=O)NCC3CCCO3)c3cc(C)ccc3n2)cc1 (configuration not stated),2,9,76*,-5,1,12,107*,72*,
CC(=O)Nc1c(-c2ccccc2)nc2ncccn12,-1,-3,42*,-7,2,15,40*,30*,
CC(C)(C)OC(=O)NCCCCCNC(=O)c1ncn2c1c(=O)[nH]c1ccccc12,/,/,87*,/,/,-3,42*,34*,
CCOc1ccc2[nH]c3c(N4CCc5ccccc5C4)ncnc3c2c1,12,19,32*,92,1,10,+,+,
